In PubChem BioAssay (NCI):
Compounds without any hit were thinned out: in the full panel of roughly 79,000, 15% have a hit. Active and inactive are the calls of the source. Cut-off read from the data, not from the text of the source: active = growth inhibition above about 70%; inactive = the rest.

Key:
[1] = NCI Yeast Anticancer Drug Screen. Data for the rad50 strain (AID 155);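 note: 0% = growth of vehicle-only cultures of the same strain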; conditions: S. cerevisiae rad50 strain growth inhibition; at 50.0 µM; hits give high values
Outline: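 Relative growth inhibition (compound vs vehicle) was measured in yeast with a defined repair-gene alteration.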

[2] = NCI Yeast Anticancer Drug Screen. Data for the mec2-1 strain (AID 157); conditions: S. cerevisiae mec2-1 strain, at 50.0 µM, hits give high values
Outline: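 Growth inhibition is read against vehicle-treated controls after compound exposure of the mec2-1 yeast strain, which is defective in DNA damage repair or cell cycle control.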

[3] = NCI Yeast Anticancer Drug Screen. Data for the sgs1 mgt1 strain (AID 161);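 note: 0% = growth of cultures given vehicle only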; conditions: S. cerevisiae sgs1 mgt1 strain, at 50.0 µM, hits give high values
Outline: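 Growth of a repair-deficient yeast mutant was monitored after compound treatment and expressed as inhibition relative to vehicle-treated cultures.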

[4] = NCI Yeast Anticancer Drug Screen. Data for the cln2 rad14 strain (AID 165);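 note: 0% = growth equal to vehicle treated cultures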; conditions: S. cerevisiae cln2 rad14 strain, at 50.0 µM, hits give high values
Outline: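 Growth inhibition, relative to vehicle-treated controls, is the read-out. The test organism is a yeast strain with defined genetic alterations, cln2 rad14.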

[5] = NCI Yeast Anticancer Drug Screen. Data for the bub3 strain (AID 167); conditions: S. cerevisiae bub3 mutant strain, at 50.0 µM, hits give high values
Outline: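 Screening used yeast with an engineered genetic alteration affecting cell cycle control. Compound-exposed cultures were compared with vehicle cultures, and reduced growth was taken as inhibition.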

[6] = NCI Yeast Anticancer Drug Screen. Data for the mlh1 rad18 strain (AID 175); conditions: S. cerevisiae mlh1 rad18 strain growth inhibition; at 50.0 µM; hits give high values
Outline: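 Cells of a genetically altered yeast strain, deficient in DNA damage repair, were treated with compound. Their growth was then compared with that of vehicle-treated cultures to give inhibition.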

Measured: growth inhibition

CCOC(=O)COc1c(C)cccc1Cl
inactive: [1] 4.2% | [2] 0.6% | [3] -0.25% | [4] -28.9% | [5] -23.6% | [6] -24.6%

NC1=Nc2ccccc2Sc2nncn21
inactive: [1] -18.2% | [2] -43.9% | [3] -10.7% | [4] -10.6% | [5] 0.1% | [6] -4.35%

Cc1ccc(S(=O)(=O)N/N=C(\c2nc3ccc([N+](=O)[O-])cc3[nH]c2=O)C(O)c2ccccc2Cl)cc1 (stereo unspecified)
inactive: [1] -1.2% | [2] -9.35% | [3] 11.6% | [4] 5.85% | [5] 10.3% | [6] 23.8%

CCOC(=O)C(C)C(=O)C(C)C (stereo unspecified)
inactive: [1] -1.65% | [2] 0.5% | [3] 0.75% | [4] -11.8% | [5] 13.7% | [6] -9.35%

CC(=O)Oc1cccc(CN2CCc3ccccc3C2)c1
inactive: [1] -3.05% | [2] -7.95% | [3] 1.55% | [4] -31.2% | [5] 8.8% | [6] -24.1%

Nc1nc2nc3c(nc2c(=O)[nH]1)CN(c1ccc(C(=O)O)cc1)C3=O
inactive: [1] 19.4% | [2] 5.6% | [3] -5.05% | [4] -7.45% | [5] 14.7% | [6] 11.4%

CCSC1(SCC)C2(CCCCC2)C(=O)C12CCCCC2
inactive: [1] -5.55% | [2] 17.1% | [3] 9.1% | [4] -12.1% | [5] 13.1%
active: [6] 78.1%

NC(=O)N/N=C(\c1ccccc1)C1CCCCc2ccccc21 (stereo unspecified)
inactive: [1] 48.5% | [2] 20.6% | [3] 33.2% | [4] 9.95% | [5] 43% | [6] 48%

C[C@@H]1CCC[C@H]1C(N)C(=O)O (stereo partly specified)
inactive: [1] -18% | [2] 2% | [3] -3.85% | [4] -25.1% | [5] -18.1% | [6] -12.9%

CC(C)(c1ccc([N+](=O)[O-])cc1)[N+](=O)[O-]
inactive: [1] 11.1% | [2] 10.3% | [3] 1.6% | [4] -7.4% | [5] -11.8% | [6] -4.55%

CC(=O)[CH-]C(=O)c1ccccc1.CC(=O)[CH-]C(=O)c1ccccc1.CC[O-].O=C1C=C([O-])C(=O)c2ccccc21.[Ti+4]
inactive: [1] 25.4% | [2] 60.5% | [3] 63.5% | [4] 61.1% | [5] 59.9% | [6] 56.9%

CO[C@H]1C=CO[C@@]2(C)Oc3c(C)c(O)c4c(O)c(c(CN5CCN(C)CC5)c(O)c4c3C2=O)NC(=O)/C(C)=C\C=C[C@H](C)[C@H](O)C(C)[C@@H](O)C(C)[C@H](OC(C)=O)[C@@H]1C (stereo partly specified)
inactive: [1] -14.5% | [2] -4.85% | [3] -21.1% | [4] 54% | [5] -36.2% | [6] -34.4%

Nc1nc(SCC(=O)O)nc(N)c1N=Nc1ccc(S(=O)(=O)NC(=O)c2ccccc2)cc1
inactive: [1] 7.3% | [2] 5.75% | [3] -7.4% | [4] -0.3% | [5] 0.1% | [6] 15.6%

Cc1cc(OCC(=O)O)c(Cl)cc1Cl
inactive: [1] -13.4% | [2] -9.7% | [3] -50.5% | [4] -22.9% | [5] -17.9% | [6] -11.7%

CN1C(=O)OC2C3NC(=O)OC3C(O)C(O)C21 (stereo unspecified)
inactive: [1] -7.85% | [2] -12.3% | [3] -6.3% | [4] -1.15% | [5] -6.15% | [6] -8.95%

O=C(OCc1ccc(Cl)cc1Cl)OCc1ccc(Cl)cc1Cl
inactive: [1] 7.55% | [2] -0.9% | [3] -3.7% | [4] -31.7% | [5] 19.2% | [6] 37.4%

COc1ccc(CNc2nc3ccc(C(F)(F)F)cc3nc2-c2ccccc2)cc1OC
inactive: [1] -33.8% | [2] 3.7% | [3] 17.6% | [4] 6.45% | [5] 1.05% | [6] -11.9%

CCOP(=O)(OCCN(C)C)C(c1ccccc1)c1ccccc1 (stereo unspecified)
inactive: [1] 19.9% | [2] -3.85% | [3] -10.8% | [4] -6.25% | [5] -9.75% | [6] 34.6%

CCCCC(CC)CCC(C)=O (stereo unspecified)
inactive: [1] 5.8% | [2] -0.8% | [3] 0.35% | [4] 3.3% | [5] 1.75% | [6] -0.9%

CSC(=N\N=C(/C)c1ccc(Br)cc1)/N=C/N(C)C
inactive: [1] 46.2% | [2] 23.2% | [3] 55.5% | [4] 19% | [5] 28.1% | [6] 31.7%

OCC(CO)(CO)CO
inactive: [1] 18.9% | [2] -0.7% | [3] -6.8% | [4] -16.1% | [5] 28.8% | [6] -5.3%

N#C/C=C(\N)C(C#N)C#N
inactive: [1] -4.85% | [2] -25.9% | [3] -3.15% | [4] 6.75% | [5] -3.6% | [6] 4.8%

[Mn].[NH-]C(CSSCC(N)C(=O)O)C(=O)O (stereo unspecified)
inactive: [1] -2.45% | [2] -0.4% | [3] -1% | [4] 5.5% | [5] 22.6% | [6] 9%

COc1ccc(C=O)c(C)c1
inactive: [1] -4.05% | [2] -30.1% | [3] 4.15% | [4] 15.3% | [5] -15.8% | [6] -5.45%

C[N+]1(CCC(=O)c2ccco2)CC2CCC(CC2)C1 (stereo unspecified)
inactive: [1] 3.9% | [2] -18.1% | [3] -37.1% | [4] -24.9% | [5] -68.7% | [6] 0.45%

NNC(=O)/C(=C/c1ccc(Cl)cc1Cl)NC(=O)c1ccccc1
inactive: [1] 45% | [2] 35.3% | [3] 39.3% | [4] 60.4% | [5] 66.8% | [6] 54.5%

CCOc1ccc(NC(=O)C(=O)CC(=O)C2=C(C)Nc3ccccc3S2)cc1
inactive: [1] 27.6% | [2] 14.8% | [3] 12.5% | [4] -2.25% | [5] -1% | [6] 28.5%

CCOC(=O)C1CC2(CCC(=O)O2)C(=O)O1 (stereo unspecified)
inactive: [1] -5.15% | [2] -5.95% | [3] -20.6% | [4] 3.05% | [5] -5.75% | [6] -6.85%

CC1=CC(O)(Cc2ccccc2)CC(C)(C)C1 (stereo unspecified)
inactive: [1] 2.1% | [2] -36.2% | [3] -17.9% | [4] -0.9% | [5] -27.9% | [6] -28.9%

CN1C(=O)N(C)C(N2CCCC2)c2c1nc1ccccn1c2=O (stereo unspecified)
inactive: [1] -11.7% | [2] -30.8% | [3] -41.8% | [4] 5.15% | [5] -5% | [6] -29.4%

CC(C)OC(=O)CO
inactive: [1] 29.6% | [2] 3.55% | [3] 14.2% | [4] 12.2% | [5] 10.5% | [6] 13.2%

CCOC(=O)C1SCCC1(C)O (stereo unspecified)
inactive: [1] 18.9% | [2] 21.7% | [3] 16.6% | [4] 16.8% | [5] 3.55% | [6] 12.7%

O=Cc1ccc(OCCCOc2ccc([N+](=O)[O-])cc2)cc1
inactive: [1] -5.1% | [2] 1.6% | [3] 11.3% | [4] -12.1% | [5] 33.1% | [6] 42%

C#C[C@@H](CCCC)OC(=O)N[C@H](C)c1ccccc1
inactive: [1] 58.9% | [2] 49.6% | [3] 64.5% | [4] -11.6% | [5] 22.5% | [6] 16.1%

CC(NC(=O)C(Cc1ccccc1)NC(=O)OCc1ccccc1)C(=O)NC1C(CO)OC(n2cnc3c(N)ncnc32)C1O (stereo unspecified)
inactive: [1] 15.3% | [2] -3.9% | [3] -2.1% | [4] -1.1% | [5] -2.5% | [6] 16.5%

Cc1ccc2[nH]c(-c3ccccc3)cc2c1
inactive: [1] -1.85% | [2] -21.6% | [3] -10.6% | [4] -27.8% | [5] -8.15% | [6] -9.8%

CN1C(=O)C(/C=N/NC(=O)c2cccnc2)C(N)N(C)C1=O (stereo unspecified)
inactive: [1] 4.85% | [2] 18.2% | [3] -4.8% | [4] -1.45% | [5] -41.9% | [6] 31.7%

O=c1[nH]nc(Sc2ccccc2)c2nncn12
inactive: [1] 15.7% | [2] -1.05% | [3] -5.45% | [4] -16.6% | [5] -4.7% | [6] 24.6%

CC/C(Cl)=N\OC(=O)Nc1ccc(C#N)cc1
inactive: [1] -44.8% | [2] 4.9% | [3] -19.4% | [4] 13.8% | [5] 46.3% | [6] -10.4%

CC(=O)O[C@H]1C[C@H]2[C@@H](OC(C)=O)/C=C3\C[C@](C)(C(=O)[C@H](O)C(=C1C)C2(C)C)[C@@H](O)C[C@@H]3OC(=O)[C@H](O)[C@H](c1ccccc1)N(C)C
inactive: [1] 7.3% | [2] -0.45% | [3] -8.6% | [4] -10.3% | [5] -1.4% | [6] 2.4%

O=C1C(Cl)=C(NC(CO)(CO)CO)C(=O)c2ccccc21
inactive: [1] 4.7% | [2] 16.6% | [3] -6.05% | [4] 1.6% | [5] 8.45% | [6] 8.15%
